From PubChem BioAssay AID624069 (Southern Research Specialized Biocontainment Screening …, 2012)
Values without a mark were called inactive. The rule behind the calls is not given here.

Assay: Vero 76 cell cytotoxicity, dose response, cytotoxicity control, set 5 (AID 624069)
Conditions: Vero 76 cells cytotoxicity; series mostly up to 25 µM; viability: at the top concentration

SMILES | viability
CCN1CCN(Cc2nc3ccc([N+](=O)[O-])cc3c(=O)n2-c2ccccc2)CC1 | 91.7%
CCN1CCN(Cc2nc3ccccc3c(=O)n2-c2ccccc2F)CC1 | 95.1%
O=c1c2cc([N+](=O)[O-])ccc2nc(CN2CCNCC2)n1-c1ccccc1F | 89.6%
O=C(NCc1ccco1)C1CCN(C(=O)c2cc3sccc3n2Cc2ccc(F)cc2)CC1 | 74.5%
CCN1CCN(Cc2nc3ccc([N+](=O)[O-])cc3c(=O)n2-c2ccccc2F)CC1 | 93.1%
CN1CCN(Cc2nc3ccc([N+](=O)[O-])cc3c(=O)n2-c2ccccc2F)CC1 | 101%
CCN1CCN(Cc2nc3ccc(C(F)(F)F)cc3c(=O)n2-c2ccccc2F)CC1 | 94.5%
CC(C)(C)OC(=O)N1CCN(Cc2nc3ccc([N+](=O)[O-])cc3c(=O)n2-c2ccccc2F)CC1 | 98.8%
CCN1CCN(Cc2nc3ccc([N+](=O)[O-])cc3c(=O)n2-c2cccc(F)c2)CC1 | 90.7%
CCN1CCN(Cc2nc3ccc([N+](=O)[O-])cc3c(=O)n2-c2ccc(F)cc2)CC1 | 98%
